Our source for the binding signal values is PMC7862700, “An all-to-all approach to the identification of sequence-specific readers for epigenetic DNA modifications on cytosine”.

Common to all, as to test: DAPPL (digital affinity profiling via proximity ligation, sequencing); 10 mM Tris-HCl pH 7.5, 50 mM NaCl, 1 mM DTT, 4% glycerol, room temperature, 30 min; GST-TFs on glutathione beads, 16-mer random dsDNA library, 0.1% formaldehyde crosslink after washing; high values mean tight binding
One assay addresses T1, FEV (Homo sapiens, UniProt Q99581 1-238).
T1 sequence: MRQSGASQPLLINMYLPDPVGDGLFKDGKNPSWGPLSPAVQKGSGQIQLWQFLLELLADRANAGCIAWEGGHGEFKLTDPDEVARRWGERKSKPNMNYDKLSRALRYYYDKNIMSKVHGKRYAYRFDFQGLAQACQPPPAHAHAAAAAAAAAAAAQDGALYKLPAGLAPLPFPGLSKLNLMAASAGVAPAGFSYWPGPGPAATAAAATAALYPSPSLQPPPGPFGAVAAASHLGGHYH
Conditions: protein: recombinant; tags: N-terminal GST; dsDNA, one strand shown. Summed up: (§1)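 Human transcription factors carrying a GST fusion were produced in yeast, bound to glutathione beads, tagged with DNA barcodes and pooled together with a tag-only sample. Each pool was held with 200 nmole of a random double-stranded 16-mer DNA library in Tris/NaCl/DTT/glycerol buffer for 30 min at room temperature, then washed, crosslinked in 0.1% formaldehyde, proximity-ligated with BsaI/T4 ligase (1 h, 37 °C), PCR-amplified and sequenced on an Illumina NextSeq500. Binding signal is the read frequency of each hexamer for a given factor divided by its frequency in the tag-only sample.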

The target in another assay is ETV5 (Homo sapiens, UniProt P41161 1-510). Conditions: protein: recombinant; tags: N-terminal GST; dsDNA, one strand shown. Summed up:
as §1

The next assay concerns the target HSF1 (Homo sapiens, UniProt Q00613 1-529). Conditions: protein: recombinant; tags: N-terminal GST; chain copies: 3; dsDNA, one strand shown. Summed up:
as §1

The next assay concerns the target T2, SPIC (Homo sapiens, UniProt Q8N5J4 1-248).
T2 sequence: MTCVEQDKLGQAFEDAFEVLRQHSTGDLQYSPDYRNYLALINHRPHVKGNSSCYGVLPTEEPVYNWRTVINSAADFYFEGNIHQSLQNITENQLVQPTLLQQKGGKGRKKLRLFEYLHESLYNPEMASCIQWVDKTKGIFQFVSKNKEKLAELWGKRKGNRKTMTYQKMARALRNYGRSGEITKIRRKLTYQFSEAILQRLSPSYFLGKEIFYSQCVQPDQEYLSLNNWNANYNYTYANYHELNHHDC
As to conditions: protein: recombinant; tags: N-terminal GST; dsDNA, one strand shown. The essentials:
as §1

A further assay has as its target ELF4 (Homo sapiens, UniProt Q99607 1-663). As to conditions: protein: recombinant; tags: N-terminal GST; dsDNA, one strand shown. The essentials:
as §1

The target in the next assay is T3, ELK4 (Homo sapiens, UniProt P28324-2 1-405).
T3 sequence: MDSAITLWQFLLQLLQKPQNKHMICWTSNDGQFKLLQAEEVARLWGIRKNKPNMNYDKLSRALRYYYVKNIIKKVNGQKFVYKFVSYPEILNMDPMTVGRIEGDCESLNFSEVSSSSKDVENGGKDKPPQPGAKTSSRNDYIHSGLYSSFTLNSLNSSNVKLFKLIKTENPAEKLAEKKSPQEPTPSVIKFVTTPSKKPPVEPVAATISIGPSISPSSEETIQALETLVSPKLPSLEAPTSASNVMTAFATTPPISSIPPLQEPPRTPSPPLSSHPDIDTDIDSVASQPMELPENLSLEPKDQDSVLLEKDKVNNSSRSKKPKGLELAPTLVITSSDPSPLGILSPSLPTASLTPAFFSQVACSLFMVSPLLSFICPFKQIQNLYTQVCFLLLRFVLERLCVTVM
Conditions: protein: recombinant; tags: N-terminal GST; dsDNA, one strand shown. The essentials: as §1

Another assay has as its target T4, ETV2 (Homo sapiens, UniProt O00321 1-342).
T4 sequence: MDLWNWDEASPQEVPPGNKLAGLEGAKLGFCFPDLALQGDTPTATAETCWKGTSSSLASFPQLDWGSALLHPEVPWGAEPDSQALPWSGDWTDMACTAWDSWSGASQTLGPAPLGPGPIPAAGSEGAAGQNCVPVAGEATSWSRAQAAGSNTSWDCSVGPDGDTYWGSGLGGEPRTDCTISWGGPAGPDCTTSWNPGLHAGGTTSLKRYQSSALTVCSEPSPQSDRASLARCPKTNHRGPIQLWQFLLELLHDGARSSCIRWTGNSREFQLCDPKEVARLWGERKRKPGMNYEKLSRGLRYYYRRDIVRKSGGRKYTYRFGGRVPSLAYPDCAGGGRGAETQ
Conditions: protein: recombinant; tags: N-terminal GST; dsDNA, one strand shown. The essentials:
as §1

The next assay deals with T5, ELF3 (Homo sapiens, UniProt P78545 1-371).
T5 sequence: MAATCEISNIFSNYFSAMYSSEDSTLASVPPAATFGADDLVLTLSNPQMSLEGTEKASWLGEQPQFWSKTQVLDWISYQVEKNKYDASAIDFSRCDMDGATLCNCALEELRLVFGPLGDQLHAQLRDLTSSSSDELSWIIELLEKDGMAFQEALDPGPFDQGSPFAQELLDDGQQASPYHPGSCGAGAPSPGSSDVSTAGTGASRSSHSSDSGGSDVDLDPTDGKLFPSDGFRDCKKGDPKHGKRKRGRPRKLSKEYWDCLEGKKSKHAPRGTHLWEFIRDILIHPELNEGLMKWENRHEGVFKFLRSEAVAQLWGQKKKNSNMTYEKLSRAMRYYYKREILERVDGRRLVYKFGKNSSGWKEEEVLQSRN
Conditions: protein: recombinant; tags: N-terminal GST; dsDNA, one strand shown. The essentials:
as §1

A further assay deals with CRX (Homo sapiens, UniProt O43186 1-299). Conditions: protein: recombinant; tags: N-terminal GST; dsDNA, one strand shown. Summed up: as §1
For the next assay, the target named is ETV1 (Homo sapiens, UniProt P50549 1-477). As to conditions: protein: recombinant; tags: N-terminal GST; dsDNA, one strand shown. The essentials:
as §1

For a further assay, the target named is T6, ERF (Homo sapiens, UniProt P50548 1-548).
T6 sequence: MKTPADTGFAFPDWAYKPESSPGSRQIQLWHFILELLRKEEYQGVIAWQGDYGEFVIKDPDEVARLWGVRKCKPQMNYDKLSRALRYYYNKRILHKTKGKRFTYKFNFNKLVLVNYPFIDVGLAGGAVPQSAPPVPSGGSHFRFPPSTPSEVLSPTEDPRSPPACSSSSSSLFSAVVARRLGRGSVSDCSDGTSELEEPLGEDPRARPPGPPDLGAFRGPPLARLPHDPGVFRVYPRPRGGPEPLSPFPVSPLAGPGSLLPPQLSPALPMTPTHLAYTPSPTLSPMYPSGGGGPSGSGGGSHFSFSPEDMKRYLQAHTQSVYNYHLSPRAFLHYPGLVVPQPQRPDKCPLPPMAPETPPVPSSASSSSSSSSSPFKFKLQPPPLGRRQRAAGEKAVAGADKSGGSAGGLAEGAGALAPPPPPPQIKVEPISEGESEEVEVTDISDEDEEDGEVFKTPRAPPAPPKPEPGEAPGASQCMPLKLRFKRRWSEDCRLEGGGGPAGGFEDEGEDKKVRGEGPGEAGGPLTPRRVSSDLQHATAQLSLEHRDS
As to conditions: protein: recombinant; tags: N-terminal GST; dsDNA, one strand shown. Summed up: as §1

The next assay deals with T7, ETV3L (Homo sapiens, UniProt Q6ZN32 1-361).
T7 sequence: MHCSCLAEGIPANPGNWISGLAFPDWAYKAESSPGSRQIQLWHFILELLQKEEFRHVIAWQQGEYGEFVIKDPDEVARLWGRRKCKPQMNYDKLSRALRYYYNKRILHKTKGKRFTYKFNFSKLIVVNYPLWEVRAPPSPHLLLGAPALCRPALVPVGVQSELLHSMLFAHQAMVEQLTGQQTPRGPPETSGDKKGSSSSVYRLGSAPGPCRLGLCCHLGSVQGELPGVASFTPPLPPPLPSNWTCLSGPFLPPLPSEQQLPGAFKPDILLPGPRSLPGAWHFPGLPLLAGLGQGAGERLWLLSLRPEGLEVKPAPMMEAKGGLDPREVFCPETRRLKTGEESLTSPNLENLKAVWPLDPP
As to conditions: protein: recombinant; tags: N-terminal GST; dsDNA, one strand shown. The essentials: as §1

A further assay has as its target T8, ETS2 (Homo sapiens, UniProt P15036 1-469).
T8 sequence: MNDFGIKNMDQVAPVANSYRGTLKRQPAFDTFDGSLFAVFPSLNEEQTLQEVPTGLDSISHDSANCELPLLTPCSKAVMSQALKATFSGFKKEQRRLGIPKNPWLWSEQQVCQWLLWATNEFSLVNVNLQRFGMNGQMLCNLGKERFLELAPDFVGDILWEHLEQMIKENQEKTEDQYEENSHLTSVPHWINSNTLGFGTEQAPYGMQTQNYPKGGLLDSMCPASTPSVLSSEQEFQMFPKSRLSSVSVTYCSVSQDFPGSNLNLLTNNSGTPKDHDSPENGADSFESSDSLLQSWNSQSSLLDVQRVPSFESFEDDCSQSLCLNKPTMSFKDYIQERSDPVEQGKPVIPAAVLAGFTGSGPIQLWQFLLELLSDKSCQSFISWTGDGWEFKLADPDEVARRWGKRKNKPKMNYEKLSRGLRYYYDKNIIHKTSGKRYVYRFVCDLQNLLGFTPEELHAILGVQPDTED
Conditions: protein: recombinant; tags: N-terminal GST; dsDNA, one strand shown. The essentials:
as §1

The target in the next assay is T9, SPDEF (Homo sapiens, UniProt O95238 1-335).
T9 sequence: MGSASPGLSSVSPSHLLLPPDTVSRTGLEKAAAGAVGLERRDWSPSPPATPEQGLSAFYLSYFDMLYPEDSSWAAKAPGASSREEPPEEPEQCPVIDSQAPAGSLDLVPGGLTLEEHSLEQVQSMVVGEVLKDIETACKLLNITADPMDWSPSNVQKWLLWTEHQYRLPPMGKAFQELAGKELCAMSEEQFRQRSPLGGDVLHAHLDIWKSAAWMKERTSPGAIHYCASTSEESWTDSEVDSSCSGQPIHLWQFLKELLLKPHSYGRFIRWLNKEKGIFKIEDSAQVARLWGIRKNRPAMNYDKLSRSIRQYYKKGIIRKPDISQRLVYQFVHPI
Conditions: protein: recombinant; tags: N-terminal GST; dsDNA, one strand shown. Summed up:
as §1

In another assay the target is T10, ETV7 (Homo sapiens, UniProt Q9Y603 1-341).
T10 sequence: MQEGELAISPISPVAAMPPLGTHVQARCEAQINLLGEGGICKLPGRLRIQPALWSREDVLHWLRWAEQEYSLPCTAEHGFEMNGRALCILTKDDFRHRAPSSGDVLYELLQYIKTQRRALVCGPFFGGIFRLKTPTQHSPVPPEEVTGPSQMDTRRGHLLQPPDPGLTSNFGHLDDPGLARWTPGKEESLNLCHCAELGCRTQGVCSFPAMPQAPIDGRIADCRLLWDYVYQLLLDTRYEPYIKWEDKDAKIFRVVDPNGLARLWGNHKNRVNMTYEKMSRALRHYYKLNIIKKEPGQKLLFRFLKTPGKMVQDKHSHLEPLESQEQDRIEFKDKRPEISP
As to conditions: protein: recombinant; tags: N-terminal GST; dsDNA, one strand shown. The essentials:
as §1

Another assay addresses T11, ELF5 (Homo sapiens, UniProt Q9UKW6-2 1-255).
T11 sequence: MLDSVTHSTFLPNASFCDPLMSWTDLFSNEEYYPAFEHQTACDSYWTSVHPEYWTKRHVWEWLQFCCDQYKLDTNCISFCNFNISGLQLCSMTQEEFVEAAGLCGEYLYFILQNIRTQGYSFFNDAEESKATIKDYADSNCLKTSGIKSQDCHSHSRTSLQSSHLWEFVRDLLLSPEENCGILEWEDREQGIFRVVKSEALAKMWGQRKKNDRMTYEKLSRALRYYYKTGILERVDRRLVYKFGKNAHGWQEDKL
As to conditions: protein: recombinant; tags: N-terminal GST; dsDNA, one strand shown. The essentials: as §1

Another assay addresses T12, ETV3 (Homo sapiens, UniProt P41162-2 1-143).
T12 sequence: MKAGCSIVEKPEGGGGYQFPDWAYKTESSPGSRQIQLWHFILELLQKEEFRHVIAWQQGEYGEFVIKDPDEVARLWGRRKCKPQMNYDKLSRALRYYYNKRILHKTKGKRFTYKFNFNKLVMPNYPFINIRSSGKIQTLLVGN
Conditions: protein: recombinant; tags: N-terminal GST; dsDNA, one strand shown. The essentials:
as §1

The target in the next assay is ETV6 (Homo sapiens, UniProt P41212 1-452). Conditions: protein: recombinant; tags: N-terminal GST; dsDNA, one strand shown. The essentials: as §1
ETV6, sequence (P41212 whole entry): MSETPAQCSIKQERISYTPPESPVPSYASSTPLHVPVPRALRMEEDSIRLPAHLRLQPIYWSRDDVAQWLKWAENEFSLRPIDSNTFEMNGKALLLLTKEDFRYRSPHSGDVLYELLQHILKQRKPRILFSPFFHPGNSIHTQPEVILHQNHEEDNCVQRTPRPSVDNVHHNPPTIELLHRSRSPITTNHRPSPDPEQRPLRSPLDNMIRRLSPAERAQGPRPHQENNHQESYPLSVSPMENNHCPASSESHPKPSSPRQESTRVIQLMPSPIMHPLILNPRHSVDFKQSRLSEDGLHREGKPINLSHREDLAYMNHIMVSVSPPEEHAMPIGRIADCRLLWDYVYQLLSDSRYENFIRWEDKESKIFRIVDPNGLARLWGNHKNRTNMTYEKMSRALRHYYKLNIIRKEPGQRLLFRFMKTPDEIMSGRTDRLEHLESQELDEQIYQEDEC

ETV1, sequence (P50549 whole entry): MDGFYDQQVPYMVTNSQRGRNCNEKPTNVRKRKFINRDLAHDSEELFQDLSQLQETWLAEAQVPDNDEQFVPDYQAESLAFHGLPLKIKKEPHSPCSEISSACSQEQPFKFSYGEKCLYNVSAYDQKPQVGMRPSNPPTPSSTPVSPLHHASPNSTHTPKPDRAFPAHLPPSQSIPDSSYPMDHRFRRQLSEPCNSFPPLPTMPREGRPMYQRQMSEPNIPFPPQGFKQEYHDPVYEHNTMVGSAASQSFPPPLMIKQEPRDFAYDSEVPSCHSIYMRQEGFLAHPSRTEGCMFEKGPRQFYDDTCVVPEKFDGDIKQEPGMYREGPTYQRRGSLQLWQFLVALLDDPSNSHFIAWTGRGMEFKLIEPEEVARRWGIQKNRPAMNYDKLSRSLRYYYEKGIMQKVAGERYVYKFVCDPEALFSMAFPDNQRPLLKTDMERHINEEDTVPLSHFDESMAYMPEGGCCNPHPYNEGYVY
HSF1, sequence (Q00613 whole entry): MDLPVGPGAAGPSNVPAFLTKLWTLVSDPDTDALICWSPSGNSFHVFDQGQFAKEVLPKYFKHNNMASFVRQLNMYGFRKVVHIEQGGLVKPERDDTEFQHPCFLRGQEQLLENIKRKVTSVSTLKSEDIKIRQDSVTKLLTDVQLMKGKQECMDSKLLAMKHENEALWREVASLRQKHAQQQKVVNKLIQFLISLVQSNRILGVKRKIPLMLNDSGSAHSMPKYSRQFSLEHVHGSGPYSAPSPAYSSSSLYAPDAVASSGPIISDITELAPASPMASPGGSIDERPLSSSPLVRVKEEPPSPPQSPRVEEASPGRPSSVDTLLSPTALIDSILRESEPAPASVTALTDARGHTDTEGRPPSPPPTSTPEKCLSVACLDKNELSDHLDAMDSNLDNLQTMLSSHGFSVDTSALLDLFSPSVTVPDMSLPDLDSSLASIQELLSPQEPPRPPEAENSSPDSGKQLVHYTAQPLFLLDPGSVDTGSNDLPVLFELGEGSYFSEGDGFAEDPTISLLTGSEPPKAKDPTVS
ELF4, sequence (Q99607 whole entry): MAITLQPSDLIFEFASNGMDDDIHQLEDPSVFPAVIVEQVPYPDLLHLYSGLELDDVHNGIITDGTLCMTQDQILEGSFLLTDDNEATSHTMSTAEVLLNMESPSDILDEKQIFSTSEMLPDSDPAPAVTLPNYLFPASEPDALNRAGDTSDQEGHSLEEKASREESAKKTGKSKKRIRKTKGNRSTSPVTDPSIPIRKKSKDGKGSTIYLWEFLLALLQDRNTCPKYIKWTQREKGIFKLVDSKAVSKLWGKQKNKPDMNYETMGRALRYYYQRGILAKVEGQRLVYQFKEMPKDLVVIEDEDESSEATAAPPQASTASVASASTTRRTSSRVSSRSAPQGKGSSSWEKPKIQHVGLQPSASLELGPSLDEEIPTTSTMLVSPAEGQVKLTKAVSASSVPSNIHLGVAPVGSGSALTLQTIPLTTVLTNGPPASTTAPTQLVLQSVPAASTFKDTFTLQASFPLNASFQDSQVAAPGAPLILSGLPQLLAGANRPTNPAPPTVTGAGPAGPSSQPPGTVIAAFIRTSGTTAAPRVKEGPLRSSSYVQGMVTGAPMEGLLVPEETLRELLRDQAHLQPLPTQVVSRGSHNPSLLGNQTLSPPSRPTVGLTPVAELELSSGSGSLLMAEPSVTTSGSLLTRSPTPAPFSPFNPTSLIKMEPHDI
ETV5, sequence (P41161 whole entry): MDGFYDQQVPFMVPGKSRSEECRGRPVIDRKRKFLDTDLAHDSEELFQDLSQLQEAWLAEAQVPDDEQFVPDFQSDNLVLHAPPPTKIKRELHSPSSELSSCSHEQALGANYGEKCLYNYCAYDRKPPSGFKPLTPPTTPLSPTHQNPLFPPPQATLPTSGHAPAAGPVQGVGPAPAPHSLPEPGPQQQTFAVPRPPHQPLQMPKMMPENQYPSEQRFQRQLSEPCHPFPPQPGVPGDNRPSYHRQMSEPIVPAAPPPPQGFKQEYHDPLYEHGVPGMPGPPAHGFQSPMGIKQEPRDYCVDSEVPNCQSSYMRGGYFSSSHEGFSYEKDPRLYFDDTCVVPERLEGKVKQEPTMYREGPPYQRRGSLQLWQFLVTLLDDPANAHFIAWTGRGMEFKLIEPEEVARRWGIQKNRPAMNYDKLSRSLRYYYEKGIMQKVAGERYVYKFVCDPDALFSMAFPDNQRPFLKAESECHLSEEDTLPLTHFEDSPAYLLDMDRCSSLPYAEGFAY
CRX, sequence (O43186 whole entry): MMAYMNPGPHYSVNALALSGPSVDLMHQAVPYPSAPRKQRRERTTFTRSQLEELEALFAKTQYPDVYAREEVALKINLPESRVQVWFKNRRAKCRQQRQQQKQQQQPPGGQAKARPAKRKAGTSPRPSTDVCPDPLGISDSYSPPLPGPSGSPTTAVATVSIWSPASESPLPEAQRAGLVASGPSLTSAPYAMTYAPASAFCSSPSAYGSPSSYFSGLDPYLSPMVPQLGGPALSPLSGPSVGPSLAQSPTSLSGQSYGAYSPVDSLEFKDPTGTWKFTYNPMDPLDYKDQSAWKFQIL

For the sequence AATCTC, the binding signal with FEV was 1.23 fold enrichment (6-mer frequency, TF over GST control); with ETV5 it was 1.37 fold enrichment (6-mer frequency, TF over GST control); with HSF1, 2.13 fold enrichment (6-mer frequency, TF over GST control); in the assay with SPIC it was 1.13 fold enrichment (6-mer frequency, TF over GST control); in the assay with ELF4, 1.25 fold enrichment (6-mer frequency, TF over GST control); with ELK4 it was 1.22 fold enrichment (6-mer frequency, TF over GST control). Also, the binding signal is 1.26 fold enrichment (6-mer frequency, TF over GST control) with ETV2; 1.27 fold enrichment (6-mer frequency, TF over GST control) with ELF3; 2.5 fold enrichment (6-mer frequency, TF over GST control) in the assay with CRX; 1.34 fold enrichment (6-mer frequency, TF over GST control) with ETV1; 1.27 fold enrichment (6-mer frequency, TF over GST control) with ERF; 1.15 fold enrichment (6-mer frequency, TF over GST control) with ETV3L. In addition, the binding signal with ETS2 was 1.19 fold enrichment (6-mer frequency, TF over GST control); in the assay with SPDEF, 1.14 fold enrichment (6-mer frequency, TF over GST control); with ETV7 it was 1.2 fold enrichment (6-mer frequency, TF over GST control); with ELF5, 1.29 fold enrichment (6-mer frequency, TF over GST control); with ETV3, 1.2 fold enrichment (6-mer frequency, TF over GST control); in the assay with ETV6, 1.26 fold enrichment (6-mer frequency, TF over GST control).
